Test results taken from paper PMC11006913.
Positions count from the first letter of the chain named.

Columns and labels:
Assay in all cases: PBM; 200 nM protein, PBS
Conditions in all cases: dsDNA, one strand shown
PRRX1 [1] = biological target: PRRX1 (Homo sapiens, UniProt P54821 80-166, F113S)
VAX1 = VAX1 (Homo sapiens, UniProt Q5SQQ9 86-172)
PRRX1 [2] = biological target: PRRX1 (Homo sapiens, UniProt P54821 80-166)
HOXA2 [3] = biological target: HOXA2 (Homo sapiens, UniProt O43364 129-215, R185T)
MSX2 [4] = biological target: MSX2 (Homo sapiens, UniProt P35548 130-214, R199I)
ALX3 [5] = biological target: ALX3 (Homo sapiens, UniProt O95076 139-225, N203Q)
NKX2-6 [6] = biological target: T1, NKX2-6 (Homo sapiens, UniProt A6NCS4 118-204)
T1 sequence: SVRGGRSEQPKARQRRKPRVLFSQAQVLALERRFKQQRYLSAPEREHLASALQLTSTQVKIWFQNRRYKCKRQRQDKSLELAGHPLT

MSX2 [7] = biological target: MSX2 (Homo sapiens, UniProt P35548 130-214)
ALX3 [8] = biological target: ALX3 (Homo sapiens, UniProt O95076 139-225)
ALX3 [9] = biological target: ALX3 (Homo sapiens, UniProt O95076 139-225, L168Q)
NKX2-6 [10] = biological target: T2, NKX2-6 (Homo sapiens, UniProt A6NCS4 118-204, F151L)
T2 sequence: T1 sequence with F34L

ALX3 [11] = biological target: ALX3 (Homo sapiens, UniProt O95076 139-225, L168V)
MSX2 [12] = biological target: MSX2 (Homo sapiens, UniProt P35548 130-214, F161Y)
ALX3 [13] = biological target: ALX3 (Homo sapiens, UniProt O95076 139-225, N203S)
HESX1 = HESX1 (Homo sapiens, UniProt Q9UBX0 95-180)
NKX2-6 [14] = biological target: T3, NKX2-6 (Homo sapiens, UniProt A6NCS4 118-204, R150C)
T3 sequence: T1 sequence with R33C

PROP1 [15] = biological target: PROP1 (Homo sapiens, UniProt O75360 56-141)
PROP1 [16] = biological target: PROP1 (Homo sapiens, UniProt O75360 56-141, R99H)
PROP1 [17] = biological target: PROP1 (Homo sapiens, UniProt O75360 56-141, F88S)
PITX2 = PITX2 (Homo sapiens, UniProt Q99697 72-157)
ALX1 = ALX1 (Homo sapiens, UniProt Q15699 118-204, L144R)
HOXD13 [18] = biological target: HOXD13 (Homo sapiens, UniProt P35453 263-343, T313R)
HOXA2 [19] = biological target: HOXA2 (Homo sapiens, UniProt O43364 129-215, R185K)
HOXD13 [20] = biological target: HOXD13 (Homo sapiens, UniProt P35453 263-343)
HOXD13 [21] = biological target: HOXD13 (Homo sapiens, UniProt P35453 263-343, T313A)
HOXA2 [22] = biological target: HOXA2 (Homo sapiens, UniProt O43364 129-215, Y150S)
NKX3-2 [23] = biological target: NKX3-2 (Homo sapiens, UniProt P78367 192-278, P234S)
HOXA2 [24] = biological target: HOXA2 (Homo sapiens, UniProt O43364 129-215)
NKX3-2 [25] = biological target: NKX3-2 (Homo sapiens, UniProt P78367 192-278)
SHOX = SHOX (Homo sapiens, UniProt O15266 103-189, R173C)
CRX = CRX (Homo sapiens, UniProt O43186 26-111, R41L)
Sequence of CRX (O43186 26-111 R41L): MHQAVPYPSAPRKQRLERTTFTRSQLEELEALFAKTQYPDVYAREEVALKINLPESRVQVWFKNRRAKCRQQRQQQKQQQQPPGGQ

Sequence of MSX2 (Homo sapiens, UniProt P35548 130-214, R199I) (P35548 130-214 R199I): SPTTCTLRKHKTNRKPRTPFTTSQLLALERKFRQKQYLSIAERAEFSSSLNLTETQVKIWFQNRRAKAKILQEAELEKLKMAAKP
Sequence of PRRX1 (Homo sapiens, UniProt P54821 80-166) (P54821 80-166): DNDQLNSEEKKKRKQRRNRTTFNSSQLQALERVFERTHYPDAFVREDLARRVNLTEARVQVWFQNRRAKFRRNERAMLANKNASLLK
Sequence of PRRX1 (Homo sapiens, UniProt P54821 80-166, F113S) (P54821 80-166 F113S): as the sequence (P54821 80-166) above, with F34S counted along it
Sequence of HOXA2 (Homo sapiens, UniProt O43364 129-215, R185T) (O43364 129-215 R185T): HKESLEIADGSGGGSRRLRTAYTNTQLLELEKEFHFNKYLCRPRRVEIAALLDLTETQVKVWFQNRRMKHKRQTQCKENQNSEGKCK
Sequence of MSX2 (Homo sapiens, UniProt P35548 130-214) (P35548 130-214): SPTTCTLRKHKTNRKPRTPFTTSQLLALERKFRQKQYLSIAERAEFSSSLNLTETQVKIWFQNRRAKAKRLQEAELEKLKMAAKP
Sequence of MSX2 (Homo sapiens, UniProt P35548 130-214, F161Y) (P35548 130-214 F161Y): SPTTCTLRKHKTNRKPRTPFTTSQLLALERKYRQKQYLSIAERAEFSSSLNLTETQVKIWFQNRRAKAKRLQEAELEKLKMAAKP
Sequence of HOXA2 (Homo sapiens, UniProt O43364 129-215, Y150S) (O43364 129-215 Y150S): as the sequence (O43364 129-215 R185T) above, with Y22S, T57R counted along it
Sequence of HOXA2 (Homo sapiens, UniProt O43364 129-215, R185K) (O43364 129-215 R185K): as the sequence (O43364 129-215 R185T) above, with T57K counted along it
Sequence of HOXD13 (Homo sapiens, UniProt P35453 263-343, T313R) (P35453 263-343 T313R): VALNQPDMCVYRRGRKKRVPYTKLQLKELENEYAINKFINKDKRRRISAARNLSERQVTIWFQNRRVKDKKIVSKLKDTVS
Sequence of HOXD13 (Homo sapiens, UniProt P35453 263-343) (P35453 263-343): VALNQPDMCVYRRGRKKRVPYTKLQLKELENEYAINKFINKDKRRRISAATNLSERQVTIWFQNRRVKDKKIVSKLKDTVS
Sequence of HOXA2 (Homo sapiens, UniProt O43364 129-215) (O43364 129-215): as the sequence (O43364 129-215 R185T) above, with T57R counted along it
Sequence of HOXD13 (Homo sapiens, UniProt P35453 263-343, T313A) (P35453 263-343 T313A): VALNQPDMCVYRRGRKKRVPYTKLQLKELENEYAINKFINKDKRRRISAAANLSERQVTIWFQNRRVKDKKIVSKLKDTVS
Sequence of HESX1 (Q9UBX0 95-180): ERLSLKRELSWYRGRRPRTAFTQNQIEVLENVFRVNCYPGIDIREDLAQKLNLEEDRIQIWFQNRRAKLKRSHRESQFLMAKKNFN
Sequence of PROP1 (Homo sapiens, UniProt O75360 56-141, F88S) (O75360 56-141 F88S): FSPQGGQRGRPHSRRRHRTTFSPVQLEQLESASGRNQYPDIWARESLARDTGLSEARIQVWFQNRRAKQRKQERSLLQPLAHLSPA
Sequence of SHOX (O15266 103-189 R173C): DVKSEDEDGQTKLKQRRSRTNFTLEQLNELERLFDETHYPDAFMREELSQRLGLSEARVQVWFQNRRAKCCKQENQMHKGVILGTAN
Sequence of NKX3-2 (Homo sapiens, UniProt P78367 192-278) (P78367 192-278): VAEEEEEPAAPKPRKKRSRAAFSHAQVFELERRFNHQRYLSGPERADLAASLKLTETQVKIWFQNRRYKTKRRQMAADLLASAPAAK
Sequence of NKX3-2 (Homo sapiens, UniProt P78367 192-278, P234S) (P78367 192-278 P234S): as the sequence (P78367 192-278) above, with P43S counted along it
Sequence of ALX3 (Homo sapiens, UniProt O95076 139-225, L168Q) (O95076 139-225 L168Q): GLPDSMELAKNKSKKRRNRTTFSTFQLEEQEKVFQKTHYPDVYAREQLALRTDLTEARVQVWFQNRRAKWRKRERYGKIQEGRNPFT
Sequence of ALX3 (Homo sapiens, UniProt O95076 139-225, L168V) (O95076 139-225 L168V): as the sequence (O95076 139-225 L168Q) above, with Q30V counted along it
Sequence of ALX1 (Q15699 118-204 L144R): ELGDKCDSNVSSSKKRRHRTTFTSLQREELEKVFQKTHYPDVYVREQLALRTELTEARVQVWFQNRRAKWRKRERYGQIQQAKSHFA
Sequence of PROP1 (Homo sapiens, UniProt O75360 56-141) (O75360 56-141): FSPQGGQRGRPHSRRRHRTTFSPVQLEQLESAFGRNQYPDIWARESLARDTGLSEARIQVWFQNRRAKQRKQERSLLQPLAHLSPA
Sequence of ALX3 (Homo sapiens, UniProt O95076 139-225, N203Q) (O95076 139-225 N203Q): as the sequence (O95076 139-225 L168Q) above, with Q30L, N65Q counted along it
Sequence of PROP1 (Homo sapiens, UniProt O75360 56-141, R99H) (O75360 56-141 R99H): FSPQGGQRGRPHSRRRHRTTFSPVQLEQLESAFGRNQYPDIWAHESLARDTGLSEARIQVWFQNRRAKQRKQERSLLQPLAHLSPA
Sequence of ALX3 (Homo sapiens, UniProt O95076 139-225, N203S) (O95076 139-225 N203S): as the sequence (O95076 139-225 L168Q) above, with Q30L, N65S counted along it
Sequence of VAX1 (Q5SQQ9 86-172): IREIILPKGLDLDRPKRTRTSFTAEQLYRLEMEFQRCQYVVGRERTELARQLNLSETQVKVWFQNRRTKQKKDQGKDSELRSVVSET
Sequence of ALX3 (Homo sapiens, UniProt O95076 139-225) (O95076 139-225): as the sequence (O95076 139-225 L168Q) above, with Q30L counted along it

## AGTGGTAA
PRRX1 [1]
  binding signal: 10 upbm affinity estimate (log intensity, higher = more binding, comparable within an allelic series)
VAX1
  binding signal: 9.41 upbm affinity estimate (log intensity, higher = more binding, comparable within an allelic series)
PRRX1 [2]
  binding signal: 11.2 upbm affinity estimate (log intensity, higher = more binding, comparable within an allelic series)

## ACTAATCA
PRRX1 [1]
  binding signal: 10.9 upbm affinity estimate (log intensity, higher = more binding, comparable within an allelic series)
HOXA2 [3]
  binding signal: 12.5 upbm affinity estimate (log intensity, higher = more binding, comparable within an allelic series)
MSX2 [4]
  binding signal: 11.2 upbm affinity estimate (log intensity, higher = more binding, comparable within an allelic series)
PRRX1 [2]
  binding signal: 13.2 upbm affinity estimate (log intensity, higher = more binding, comparable within an allelic series)

## CCCAACGC
PRRX1 [1]
  binding signal: 9.62 upbm affinity estimate (log intensity, higher = more binding, comparable within an allelic series)
PRRX1 [2]
  binding signal: 9.3 upbm affinity estimate (log intensity, higher = more binding, comparable within an allelic series)

## ACGCCCCG
PRRX1 [1]
  binding signal: 9.23 upbm affinity estimate (log intensity, higher = more binding, comparable within an allelic series)
MSX2 [4]
  binding signal: 9.45 upbm affinity estimate (log intensity, higher = more binding, comparable within an allelic series)
ALX3 [5]
  binding signal: 7.74 upbm affinity estimate (log intensity, higher = more binding, comparable within an allelic series)
NKX2-6 [6]
  binding signal: 9.2 upbm affinity estimate (log intensity, higher = more binding, comparable within an allelic series)
MSX2 [7]
  binding signal: 9.36 upbm affinity estimate (log intensity, higher = more binding, comparable within an allelic series)
ALX3 [8]
  binding signal: 7.57 upbm affinity estimate (log intensity, higher = more binding, comparable within an allelic series)
ALX3 [9]
  binding signal: 7.68 upbm affinity estimate (log intensity, higher = more binding, comparable within an allelic series)
NKX2-6 [10]
  binding signal: 9.33 upbm affinity estimate (log intensity, higher = more binding, comparable within an allelic series)
ALX3 [11]
  binding signal: 7.67 upbm affinity estimate (log intensity, higher = more binding, comparable within an allelic series)
MSX2 [12]
  binding signal: 9.41 upbm affinity estimate (log intensity, higher = more binding, comparable within an allelic series)
ALX3 [13]
  binding signal: 7.73 upbm affinity estimate (log intensity, higher = more binding, comparable within an allelic series)
PRRX1 [2]
  binding signal: 9.08 upbm affinity estimate (log intensity, higher = more binding, comparable within an allelic series)

## CGTAAGTA
PRRX1 [1]
  binding signal: 10 upbm affinity estimate (log intensity, higher = more binding, comparable within an allelic series)
HESX1
  binding signal: 7.17 upbm affinity estimate (log intensity, higher = more binding, comparable within an allelic series)
PRRX1 [2]
  binding signal: 11 upbm affinity estimate (log intensity, higher = more binding, comparable within an allelic series)

## GTCCCCCA
PRRX1 [1]
  binding signal: 9.39 upbm affinity estimate (log intensity, higher = more binding, comparable within an allelic series)
NKX2-6 [14]
  binding signal: 9.42 upbm affinity estimate (log intensity, higher = more binding, comparable within an allelic series)
PRRX1 [2]
  binding signal: 9.22 upbm affinity estimate (log intensity, higher = more binding, comparable within an allelic series)

## ACTGTTAT
PRRX1 [1]
  binding signal: 10.2 upbm affinity estimate (log intensity, higher = more binding, comparable within an allelic series)
PROP1 [15]
  binding signal: 8.21 upbm affinity estimate (log intensity, higher = more binding, comparable within an allelic series)
PROP1 [16]
  binding signal: 7.73 upbm affinity estimate (log intensity, higher = more binding, comparable within an allelic series)
PROP1 [17]
  binding signal: 7.48 upbm affinity estimate (log intensity, higher = more binding, comparable within an allelic series)
PRRX1 [2]
  binding signal: 11.4 upbm affinity estimate (log intensity, higher = more binding, comparable within an allelic series)

## ACGTTGCG
PRRX1 [1]
  binding signal: 9.5 upbm affinity estimate (log intensity, higher = more binding, comparable within an allelic series)
PITX2
  binding signal: 7.94 upbm affinity estimate (log intensity, higher = more binding, comparable within an allelic series)
PRRX1 [2]
  binding signal: 9.22 upbm affinity estimate (log intensity, higher = more binding, comparable within an allelic series)

## TTAATCAA
PRRX1 [1]
  binding signal: 11.1 upbm affinity estimate (log intensity, higher = more binding, comparable within an allelic series)
ALX1
  binding signal: 11.2 upbm affinity estimate (log intensity, higher = more binding, comparable within an allelic series)
PRRX1 [2]
  binding signal: 13.3 upbm affinity estimate (log intensity, higher = more binding, comparable within an allelic series)

## CGGCACCG
PRRX1 [1]
  binding signal: 9.31 upbm affinity estimate (log intensity, higher = more binding, comparable within an allelic series)
MSX2 [4]
  binding signal: 9.48 upbm affinity estimate (log intensity, higher = more binding, comparable within an allelic series)
PITX2
  binding signal: 7.77 upbm affinity estimate (log intensity, higher = more binding, comparable within an allelic series)
MSX2 [7]
  binding signal: 9.42 upbm affinity estimate (log intensity, higher = more binding, comparable within an allelic series)
MSX2 [12]
  binding signal: 9.54 upbm affinity estimate (log intensity, higher = more binding, comparable within an allelic series)
PRRX1 [2]
  binding signal: 9.57 upbm affinity estimate (log intensity, higher = more binding, comparable within an allelic series)

## GCTCGGCC
PRRX1 [1]
  binding signal: 9.12 upbm affinity estimate (log intensity, higher = more binding, comparable within an allelic series)
HOXA2 [3]
  binding signal: 7.15 upbm affinity estimate (log intensity, higher = more binding, comparable within an allelic series)
HOXD13 [18]
  binding signal: 9.46 upbm affinity estimate (log intensity, higher = more binding, comparable within an allelic series)
HOXA2 [19]
  binding signal: 10.3 upbm affinity estimate (log intensity, higher = more binding, comparable within an allelic series)
HOXD13 [20]
  binding signal: 9.56 upbm affinity estimate (log intensity, higher = more binding, comparable within an allelic series)
HOXD13 [21]
  binding signal: 9.62 upbm affinity estimate (log intensity, higher = more binding, comparable within an allelic series)
HOXA2 [22]
  binding signal: 10.3 upbm affinity estimate (log intensity, higher = more binding, comparable within an allelic series)
NKX3-2 [23]
  binding signal: 10.3 upbm affinity estimate (log intensity, higher = more binding, comparable within an allelic series)
PRRX1 [2]
  binding signal: 9.13 upbm affinity estimate (log intensity, higher = more binding, comparable within an allelic series)
HOXA2 [24]
  binding signal: 6.97 upbm affinity estimate (log intensity, higher = more binding, comparable within an allelic series)
NKX3-2 [25]
  binding signal: 10.3 upbm affinity estimate (log intensity, higher = more binding, comparable within an allelic series)

## ACCCCGGG
PRRX1 [1]
  binding signal: 9.35 upbm affinity estimate (log intensity, higher = more binding, comparable within an allelic series)
MSX2 [4]
  binding signal: 9.55 upbm affinity estimate (log intensity, higher = more binding, comparable within an allelic series)
MSX2 [7]
  binding signal: 9.62 upbm affinity estimate (log intensity, higher = more binding, comparable within an allelic series)
MSX2 [12]
  binding signal: 9.67 upbm affinity estimate (log intensity, higher = more binding, comparable within an allelic series)
PRRX1 [2]
  binding signal: 9.33 upbm affinity estimate (log intensity, higher = more binding, comparable within an allelic series)

## AATTATGC
PRRX1 [1]
  binding signal: 11.1 upbm affinity estimate (log intensity, higher = more binding, comparable within an allelic series)
SHOX
  binding signal: 9.27 upbm affinity estimate (log intensity, higher = more binding, comparable within an allelic series)

## CAGGCCGC
PRRX1 [1]
  binding signal: 9.29 upbm affinity estimate (log intensity, higher = more binding, comparable within an allelic series)
HOXA2 [3]
  binding signal: 7.44 upbm affinity estimate (log intensity, higher = more binding, comparable within an allelic series)
HOXA2 [19]
  binding signal: 10.3 upbm affinity estimate (log intensity, higher = more binding, comparable within an allelic series)
HOXA2 [22]
  binding signal: 10.4 upbm affinity estimate (log intensity, higher = more binding, comparable within an allelic series)
PRRX1 [2]
  binding signal: 9.35 upbm affinity estimate (log intensity, higher = more binding, comparable within an allelic series)
HOXA2 [24]
  binding signal: 7.49 upbm affinity estimate (log intensity, higher = more binding, comparable within an allelic series)

## CTATAATC
PRRX1 [1]
  binding signal: 10.5 upbm affinity estimate (log intensity, higher = more binding, comparable within an allelic series)
CRX
  binding signal: 12.5 upbm affinity estimate (log intensity, higher = more binding, comparable within an allelic series)
PRRX1 [2]
  binding signal: 12.5 upbm affinity estimate (log intensity, higher = more binding, comparable within an allelic series)

## CATAAATC
PRRX1 [1]
  binding signal: 10.2 upbm affinity estimate (log intensity, higher = more binding, comparable within an allelic series)
HOXD13 [18]
  binding signal: 10.7 upbm affinity estimate (log intensity, higher = more binding, comparable within an allelic series)
HOXD13 [20]
  binding signal: 11.8 upbm affinity estimate (log intensity, higher = more binding, comparable within an allelic series)
HOXD13 [21]
  binding signal: 11.5 upbm affinity estimate (log intensity, higher = more binding, comparable within an allelic series)
PRRX1 [2]
  binding signal: 11.5 upbm affinity estimate (log intensity, higher = more binding, comparable within an allelic series)
